Source: PubChem BioAssay (several laboratories)
Tat export inh – inhibitors of E. coli Tat protein transport; 0.036% of 340,000 active; E. coli MC4100 TorA-mCherry Tat export, fluorescence; inhibition, % at 10 µM;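 active means mean replicate inhibition at least 50% and at least half of replicates individually reaching 50%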;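 further: exported cargo escapes ClpAP degradation while cytoplasmic cargo is degraded and loses fluorescence; 0% = median of neutral control wells and 100% = median of NaSCN control wells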
E coli growth-1 – reduces bacterial viability in AddAB counter-screen; E. coli V3065 growth, OD600 absorbance, 18 h; inhibition, % at 11.9 µM; 0.27% of 330,000 active; AID 449728;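 active means inhibition above the campaign's mean inhibition across all tested compounds plus 3 SD, cut at about 9.9% in these data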;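 further: uninfected addAB+ strain grown without phage in ampicillin broth; 0% = DMSO wells and 100% = ciprofloxacin 0.95 µg/ml wells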
E coli growth-2 – inhibitors of Escherichia coli growth; OD600, 23 h; active compounds read low; OD600 absorbance (test concentration not listed); 0.21% of 330,000 active; AID 1053175;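 active means OD600 absorbance below the run mean of sample wells minus 3.6 SD, in any replicate, cut at about 0.56 in these data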
AddAB inh – less growth of phage-infected E. coli with AddAB; 0.29% of 330,000 active; inhibition, % at 11.9 µM; E. coli expressing H. pylori AddAB, absorbance growth; in the data active means inhibition above about 12%;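 further: 0% = vehicle wells of infected cells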
phage Ecoli inh – E. coli growth loss with phage present; AID 651602; growth absorbance; 0.26% of 360,000 active; inhibition, % at 11.9 µM; in the data active means inhibition above about 11%
AI-2 QS modul – modulators of Vibrio harveyi AI-2 quorum sensing system; 0.4% of 300,000 active; Vibrio harveyi JMH597 AI-2 luminescence/OD600 ratio, 9 h; active compounds read low; strain lacks LuxN and CqsS sensors; 0 = neutral-control median; activity change, % at 7.5 µM; in the data active means activity change below about -75%, passing the limit was not always enough;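 further: luminescence divided by OD600 gain over 9 h not by final OD600 alone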
Numbers without * were called inactive; i = inactive; · = not tested or not shown. In the library only some 0.79% were active in any assay of this set; here they are far more common.

SMILES | Tat export inh | E coli growth-1 | E coli growth-2 | AddAB inh | phage Ecoli inh | AI-2 QS modul
Cc1ccc(C)c(CSc2nnc(-c3cccnc3)o2)c1 | -5 | -1 | 0.67 | 1 | 2 | -80*
COc1cc(/C=C/C(=O)NC(=O)c2ccccc2O)ccc1O | -18 | 0 | 0.68 | 1 | -3 | 19
COc1cc(/C=C/C(O)=C/C(=O)/C=C/c2ccc(O)cc2)ccc1O | 4 | 10* | · | 8 | 11 | ·
N#Cc1nc(-c2ccccc2Cl)oc1NCc1ccco1 | 7 | 3 | 0.65 | 3 | 2 | -80*
Cc1cccc2c1Sc1ccc(Cl)cc1CC2N1CCNCC1 (configuration not stated) | · | 0 | 0.39* | 3 | · | 57
CCOC1OC(C(=O)NCc2nc3ccccc3[nH]2)=CC(c2csc3ccccc23)C1CCCO (configuration not stated) | · | · | 0.703 | · | · | ·
Nc1cccc([N+](=O)[O-])c1 | -9 | 3 | 0.65 | 2 | -2 | 5
Cc1cc(O)c(C(C)C)cc1N=Nc1ccccc1C(=O)O | 3 | -1 | 0.66 | -2 | -2 | 24
Cc1cc(C)c(-n2nnnc2SCC(=O)c2cc3ccccc3o2)c(C)c1 | -4 | -1 | 0.67 | -4 | 3 | 8
O=c1[nH][nH]c(-c2ccccc2O)c1C(C[N+](=O)[O-])c1ccc(Br)cc1 (configuration not stated) | -9 | 0 | 0.57 | 1 | 3 | -1
O=C(OC[C@H]1O[C@@H](OC(=O)c2cc(O)c(O)c(OC(=O)c3cc(O)c(O)c(O)c3)c2)[C@H](OC(=O)c2cc(O)c(O)c(OC(=O)c3cc(O)c(O)c(O)c3)c2)[C@@H](OC(=O)c2cc(O)c(O)c(OC(=O)c3cc(O)c(O)c(O)c3)c2)[C@@H]1OC(=O)c1cc(O)c(O)c(OC(=O)c2cc(O)c(O)c(O)c2)c1)c1cc(O)c(O)c(OC(=O)c2cc(O)c(O)c(O)c2)c1 | · | 30* | · | 28* | · | ·
O=C(NC12CC3CC(CC(C3)C1)C2)c1ccc([N+](=O)[O-])o1 | 3 | -3 | 0.68 | 6 | 2 | -210*
CCCCCCCCCCCCCCCC[N+](C)(C)CC | 13 | -2 | 0.061* | -2 | 2 | -39
Cc1cc(OCCCCn2ccnc2)cc(C)c1Cl | 10 | -1 | 0.5* | 0 | 4 | 13
CCn1nc(C)cc1-c1nnc(Sc2ncc([N+](=O)[O-])s2)n1C | 12 | 1 | 0.62 | 2 | 5 | -238*
CC(=O)OCC(=O)[C@@]1(O)CCC2C3CCC4=CC(=O)CC[C@]4(C)C3C(O)C[C@@]21C (some centres not stated) | · | · | 0.726 | · | · | ·
NC(=O)C1=CC(c2csc3ccccc23)CC(OCCCCO)O1 (configuration not stated) | · | · | 0.645 | · | · | ·
Fc1ccccc1CSc1nnc(-c2cccnc2)o1 | -12 | 1 | 0.6 | 1 | 5 | -92*
CS(=O)(=O)N1CCc2cc(C(=O)OCC(=O)c3ccccc3)ccc21 | -4 | 0 | 0.75 | -2 | 1 | -77*
Cc1cccc2nc(CSc3nc4ccccc4o3)cn12 | 0 | 1 | 0.64 | -1 | 4 | -93*
O=[N+]([O-])c1cccc2nc3ccccc3c(NCCCn3ccnc3[N+](=O)[O-])c12 | 2 | · | · | · | 16* | ·
COC(=O)c1c(NC(=S)NN2CCN(C)CC2)sc2c1CCC(C)C2 (configuration not stated) | 14 | -5 | 0.48* | -3 | 3 | 26
Cc1ccc(C(C[N+](=O)[O-])c2c(-c3ccccc3O)[nH][nH]c2=O)cc1 (configuration not stated) | -30 | 0 | 0.52* | 8 | 5 | -14
Cc1ccc(/C=N/NC(=O)CSc2nnc(-c3ccc(Cl)cc3)n2-c2ccc(Cl)cc2)o1 | -1 | 13* | · | 7 | 11 | -2
COc1ccc(CN2C(CC(C)=O)c3ccc(C=CC(C)=O)cc3S2(=O)=O)cc1 (configuration not stated) | · | · | 0.711 | · | · | ·
SMILES | Tat export inh | E coli growth-1 | E coli growth-2 | AddAB inh | phage Ecoli inh | AI-2 QS modul
CCn1cc(C(=O)O)c(=O)c2cc(F)c(NN=Cc3ccccc3[N+](=O)[O-])cc21 | · | · | 0.704 | · | · | ·
CN(C)c1ccc(C=c2c3ccccc3n3c2cc(-c2ccccc2)[n+]3C)cc1 | i | · | · | · | 10.9* | ·
Cc1ccc2[nH]c3c(NCc4ccccc4)ncnc3c2c1 | · | · | 0.46* | · | 2 | 20
Cc1cc(N=Nc2ccccc2C(=O)O)c(C)c(C)c1O | -1 | 10.0* | 0.72 | 7 | 1 | 6
CCCCCC[N+](C)(C)CCSSCC[N+](C)(C)CCCCCC | 0 | 0 | 0.65 | 0 | 1 | 7
COc1ccc(C=NN2C(=O)CN(C(=O)c3ccccc3)C2c2ccc(OC)cc2)cc1 (configuration not stated) | · | · | 0.639 | · | · | ·
CN(C)S(=O)(=O)c1ccc(NC(=O)/C=C/c2ccccc2Cl)cc1 | 10 | 7 | 0.56 | 8 | 8 | -93*
O=C(NC12CC3CC(CC(C3)C1)C2)c1ccc(Br)o1 | 2 | 0 | 0.64 | 0 | 2 | 31
O=C(Nn1cnc2ccccc2c1=O)c1ccc(Br)cc1 | -1 | -3 | 0.69 | 0 | 4 | -62
CCC[C@@H](CN1CCC[C@H]1CN1C(N)=NC[C@H]1CC(C)C)N1C[C@@H]([C@H](C)CC)N(CCCC2CCCC2)C1=N | -1 | 5 | 0.43* | 3 | 4 | ·
CCc1ccc(C(=O)Nn2cnc3ccccc3c2=O)cc1 | 2 | 1 | 0.65 | 2 | 1 | -80*
CC1CC(C)CN(C(=O)C2CCCN(c3ncnc4c3nc3n4CCCCC3)C2)C1 (configuration not stated) | 1 | 0 | 0.67 | 1 | -1 | -76*
CCC(C)C(C(=O)N1CCNCC1)n1cc(C(N)CO)nn1 (configuration not stated) | · | · | 0.663 | · | · | ·
N#CC(c1ccc(Cl)cc1)c1ccc2c(C(F)(F)F)cc(C(F)(F)F)nc2n1 (configuration not stated) | -16 | 2 | 0.68 | 3 | 15* | 62
O=C(CSc1nnnn1-c1ccc(O)cc1)c1cc2ccccc2o1 | 6 | 0 | 0.67 | 5 | 2 | -77*
COC(CNc1ncnc2sc(-c3ccccc3)cc12)OC | 58* | -2 | 0.66 | 0 | 0 | 8
O=[N+]([O-])c1cccc(SSc2cccc([N+](=O)[O-])c2)c1 | 3 | · | 0.54* | · | 2 | ·
O=C(c1ccc(O)c(Br)c1)c1cc(Br)ccc1O | -6 | · | 0.39* | · | 11 | ·
C=CCCC(Cc1ccc(F)cc1)C(=O)OCC(NC(=O)C(CC=C)CC(=O)N(CCO)Cc1ccccc1)c1ccccc1 (configuration not stated) | · | · | 0.748 | · | · | ·
Cc1ccc(C(C)C)c(OCc2nc(-c3nonc3N)no2)c1 | 0 | 2 | 0.7 | 5 | 4 | -85*
CN(C(=O)c1ccc2c(c1)CCN2S(C)(=O)=O)c1ccccc1 | 7 | 0 | 0.67 | 1 | 4 | 4
CCC[C@@H](CN1CCC[C@H]1CN1C(N)=NC[C@H]1C(C)C)N1C[C@@H]([C@H](C)CC)N(CCCC2CCCC2)C1=N | 10 | 1 | 0.65 | 2 | 1 | ·
COc1ccc(C(OC)[C@@]2(Cc3ccc(O)cc3)N=C(N)N(C)C2=O)cc1 (some centres not stated) | · | · | 0.703 | · | · | ·
O=C1C=C(c2ccc3[nH]ccc3c2)CC(c2ccc(F)cc2)C1 (configuration not stated) | · | · | 0.671 | · | · | ·
